Screen size: about 420,000 compounds; about 50,000 (12%) were called active. Roughly 26% stayed inconclusive and do not appear here. The list comes from a sample in which actives are over-represented; it also holds similar structures and randomly drawn compounds. Values without a mark were called inactive. Calls come from the whole dose curve; as a rule, active = well fitted inhibition curve with a large enough effect; inconclusive = small, poorly fitted or top-dose-only effect; inactive = flat fitted curve, though single readings scatter.
experiment: qHTS for Inhibitors of human tyrosyl-DNA phosphodiesterase 1 (TDP1): qHTS in cells in presence of CPT; conditions: chicken DT40 Tdp1-/-;hTDP1 cells + 20 nM CPT, ATP luminescence, 48 h; series mostly up to 46.2 µM; activity change, negative = growth inhibition: at the top concentration; note: nearly all actives have a fitted effect of over 55% in size
Summary of the method: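 Cell growth measured by CellTiter-Glo luminescence after a minimum 48 h, 37 C compound exposure with 20 nM CPT in Tdp1-knockout DT40 cells stably expressing hTDP1, seeded 400/well; qHTS titration format.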
% is set by controls: 0 for no effect and ±100 for the full control effect; potency is the fitted concentration of half-maximal effect.

Structure (SMILES)	activity change, negative = growth inhibition	Potency
CCOC(=O)c1c(C)oc2nc(C)nc(Nc3ccc(CC)cc3)c12	-3.14%	–
O=C(NNC(=O)C1CCCC1)c1ccc(F)cc1	-1.66%	–
CN(C(=O)CSc1nnc(-c2c[nH]c3ccccc23)o1)C1CCS(=O)(=O)C1 (configuration not stated)	0.592%	–
O=C(COC(=O)c1cccs1)Nc1ccccc1Cl	8.81%	–
NS(=O)(=O)c1ccc(NC(=O)COC(=O)c2cc3ccccc3oc2=O)cc1	-17.9%	–
CNC(=O)Nc1cc(C(C)(C)C)no1	–	16.4 µM (active)
Cc1ccc(NC(=O)CSc2nnc(COc3ccccc3C)o2)cc1	-0.121%	–
CCCn1nc(C(=O)NNC(=O)CCOc2ccccc2OCC)c2ccccc2c1=O	1.4%	–
CC(C)c1ccc(CC(=O)N2CCC2(C)C(=O)NS(=O)(=O)c2ccc(C(C)(C)C)cc2)cc1 (configuration not stated)	-11.2%	–
COC(=O)c1c(OCc2ccc(F)cc2)cc(=O)n2c1CCN(Cc1ccc3cccnc3c1)CC2	8.77% [at 9.04 µM]	–
COc1cccc(CNC(=O)CCC(=O)N2CC3CCCN3c3ccccc32)c1 (configuration not stated)	–	14.6 µM (active)
COc1ccc(/C=C(\C#N)C(=O)ONC2=NCCCCC2)cc1	–	16.4 µM (active)
COc1cccc(C(=O)n2ccc(-c3cccs3)n2)c1	5.04%	–
CC(/C=C/C1(O)C(C)CC(=O)CC1(C)C)OC1OC(CO)C(O)C(O)C1O (configuration not stated)	10.3%	–
CC(C)c1ccc(S(=O)(=O)N2CCC3(CC2)OCCO3)cc1	-2.81%	–
O=C(Nc1ccnn1C1CCN(Cc2cccc(OCCO)c2)CC1)C1CCCC1	3.27%	–
CCCC(=O)N1CCC1(C)C(=O)Nc1ccc(-n2cncn2)cc1 (configuration not stated)	-0.867%	–
COc1ccccc1NC(=O)CCC(=O)OC(C)C(=O)c1ccccc1 (configuration not stated)	3.03%	–
COC(=O)c1ccc(Cn2c(SCC(=O)N(C)c3ccccc3)nc3ccccc32)cc1	–	20.6 µM (active)
Cc1ccc(S(=O)(=O)N(C)c2ccc(OCC(=O)OCc3ccc(C#N)cc3)cc2)cc1	8.89%	–
CCC(=O)N1CCc2cc(CNC(=O)Nc3ccccc3Cl)ccc21	-29.4%	–

Structure (SMILES)	activity change, negative = growth inhibition	Potency
CCCn1c(N)c(C(=O)CSc2nnc(-c3cccnc3)n2-c2ccc(C)cc2C)c(=O)[nH]c1=O	-6.68%	–
CCC(=O)N(CCc1ccccc1)Cc1cc2cc(C)ccc2[nH]c1=O	-26.3%	–
CCCCNS(=O)(=O)CCNCc1ccccc1OC	-6.55%	–
O=[N+]([O-])c1ccc(N=NNc2ccc([N+](=O)[O-])cc2)cc1	-12.5%	–
Cc1cccc(OCC(=O)N(Cc2ccc(C(C)C)cc2)Cc2ccco2)c1C	–	16.4 µM (active)
O=C(NCCCN1CCCC1=O)C(=O)NCC1OCCN1S(=O)(=O)c1ccc(Br)cc1 (configuration not stated)	–	18.4 µM (active)
CC(=O)c1c(C)n(S(=O)(=O)c2ccc(Cl)cc2)c2ccc(NS(=O)(=O)c3ccc(Cl)cc3)cc12	–	10.3 µM (active)
Cc1nn(C)cc1C(=O)c1ccccc1	10.1%	–
Cc1ccc2c(Cl)c(C(=O)Nc3nn[nH]n3)sc2c1	-18.1%	–
COc1ccc(C(=O)C2CCCN(Cc3cccn3-c3ccccn3)C2)c(C)c1 (configuration not stated)	–	20.6 µM (active)
O=C(NCCOc1ccccc1Cl)C(=O)Nc1ccccc1	–	20.6 µM (active)
COc1cc([N+](=O)[O-])ccc1NC(=O)COC(=O)CCOc1ccc(C)cc1	–	6.51 µM (active)
CC(NC(=O)Nc1ccccc1)C(c1cccs1)N1CCN(c2ccccc2)CC1 (configuration not stated)	–	13 µM (active)
O=C(NCc1ccco1)c1ccc([N+](=O)[O-])cc1Cl	3.37%	–
O=C(C1COc2ccccc2O1)N(Cc1cccnc1)c1nc2c(F)cc(F)cc2s1 (configuration not stated)	-18.9%	–
COC(=O)C(Cc1c[nH]c2ccccc12)NC(=O)CCNC(=O)c1ccco1 (configuration not stated)	7.7%	–
Cc1cc(C)c(S(=O)(=O)c2ccc(F)cc2C)c(=O)[nH]1	-5.32%	–
COc1ccccc1NC(=O)C1=C(C)Nc2ncnn2C1c1ccc(C)o1 (configuration not stated)	0.297%	–
CS(=O)(=O)N1CCN(CC(=O)NC2CCCC2)CC1	3.9%	–
CC(=O)c1ccc(S(=O)(=O)NC2CC(=O)N(c3ccc4c(c3)OCCO4)C2)cc1 (configuration not stated)	-2.96%	–
Cn1cccc1-c1nc2ccccc2n1C	1.93%	–

Structure (SMILES)	activity change, negative = growth inhibition	Potency
CCN(CC)CCCNC(=O)COc1ccc2oc3c(c2c1)CCCC3	-13.5%	–
CC(=O)c1nn(-c2ccc(OC(F)(F)F)cc2)nc1Nc1ccccc1	-15.7%	–
CS(=O)(=O)N1CCN(C(=O)CSc2ccccc2)CC1	24.3%	–
O=C(CN1C2=NCCN2c2ccccc21)c1cccs1	-13.6%	–
CCCc1c(C)nc2scc(-c3ccc(Cl)cc3)n2c1=O	-12.2%	–
COc1cc(NC(=O)CCS(=O)(=O)c2ccc3c(c2)oc(=O)n3C)cc(OC)c1	1.78%	–
O=C(NCc1ccccc1)C1c2ccccc2OCC(=O)N1CCCN1CCOCC1 (configuration not stated)	-6.5%	–
COc1ccc(OC)c(NC(=O)CSc2nc(-c3ccccc3)cc(=O)[nH]2)c1	-8.5%	–
COc1ccc(N/C=C(\C2OC(=O)c3ccccc32)[N+](=O)[O-])cc1 (configuration not stated)	-1.24%	–
COc1ccc(NC(=O)C(CC(C)C)NS(=O)(=O)c2ccc3c(c2)CCN3C(C)=O)cc1OC (configuration not stated)	-13.4%	–
CSc1ccc(/C=N\NC(=O)CC(=O)NC(C)C)cc1	-1.78%	–
O=C(Nc1cccc(S(=O)(=O)Nc2ccc(Cl)cc2)c1)c1ccc2c(c1)OCCO2	–	13 µM (active)
CCOc1ccc(-n2c(SCC(=O)Nc3cc(C(=O)O)ccc3Cl)nc3ccccc3c2=O)cc1	-13.7%	–
O=C(Cc1ccc(S(=O)(=O)N2CCOCC2)s1)NCCOc1ccccc1F	-23.9%	–
COC(=O)c1ccc([C@@H](O)[C@H](C)C(=O)CC(=O)OC(C)(C)C)cc1	4.03%	–
O=C(CCN1CCCO1)N1CCCC(N2CCN(c3cccc(C(F)(F)F)c3)CC2)C1 (configuration not stated)	-2.8%	–
CCS(=O)(=O)C1=NSC2=NC(=O)/C(=C\c3ccc(OS(=O)(=O)c4ccccc4)cc3)C(=N)N21	-10.9%	–
O=C(NNS(=O)(=O)c1ccc(F)cc1)c1ccc([N+](=O)[O-])cc1Cl	-27.5%	–
CC(C)NC(=O)C1(C)CCCCCN1C(=O)c1ccc(-c2ccccc2)cc1 (configuration not stated)	–	18.4 µM (active)
Cc1sc2ncn(CC(=O)NCCCC(=O)NCc3ccc(F)cc3)c(=O)c2c1C	1.23%	–

Reference: PubChem BioAssay AID686979 (National Center for Advancing Translational Sciences (NCATS), 2013)
